Drawing on PubChem BioAssay AID652154 (Broad Institute, 2013), this text covers inhibition for 64 compounds.

Several values for one entry are separate records, joined by “and”; a condition that tells them apart may be missing. Identical values can stand only once. Out of some 360,000 compounds screened, about 4,200 (1.2%) were called active. The entries come from a sample that favours actives as a whole. Values without a mark were called inactive.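 How the source made its calls: active means mean replicate inhibition at least 60% with every replicate also reaching 60%; inconclusive means only one of the two criteria is met; inactive means mean below 60% and not all replicates reaching 60%.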

The assay in a line: inhibitors of PAX8-driven TPO luciferase reporter, primary screen, RMG-I cells, single concentration (AID 652154).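 Further: luciferase light reporting Pax8 driven TPO promoter activity; plate controls were median of neutral control wells for no effect and mitoxantrone controls for full effect.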 Conditions: SteadyGlo, 24 h, at 12.6 µM, hits give high values. In general terms: In a reporter assay the amount or activity of a reporter protein is the signal.
Turning to `CC(=O)Nc1c2c(nn1-c1cccc(C)c1)CSC2`, the inhibition (as a rule, the drop in the measured response relative to a control, in per cent) was 13.4%. Regarding `CN1CCN(CCCNC(=O)c2ccc(/C=C3\Oc4ccccc4N(Cc4ccc(Cl)cc4)C3=O)cc2)CC1`, the inhibition is 100% (active).

For the compound `COCC#Cc1ccc2c(c1)O[C@H](CN(C)Cc1ccc3c(c1)OCO3)[C@H](C)CN([C@H](C)CO)S2(=O)=O`, the inhibition is 0.398%. `O=c1ccc2c(-c3ccccc3S(=O)(=O)O)c3ccc(O)c(O)c3oc-2c1O`: the inhibition was 65.9% (active). For `CCNC(=O)[C@H]1[C@H](CO)[C@H]2Cn3c(ccc(-c4ccc(OC)cc4)c3=O)[C@H]2N1Cc1ccccc1`, the inhibition is 21.7%. Then `COc1ccc(NC(=O)Nc2ccc3c(c2)[C@@H]2C[C@H](CC(=O)N[C@@H](C)c4ccccc4)O[C@@H](CO)[C@@H]2O3)cc1`, with -20.1%. The figure for `O=C(C[C@@H]1C=C[C@H](NC(=O)CN2CCOCC2)[C@@H](CO)O1)NC1CCC1` is -5.79%; for `C[C@H](CO)N1C[C@H](C)[C@H](CN(C)CC2CC2)Oc2ccc(NC(=O)c3ccncc3)cc2C1=O` it is -14.7%; for `Cc1cc2occ(CC(=O)NNC(=O)c3ccccc3F)c2cc1C` it is -1.24%.

For `CN1CCN(C(=O)C[C@@H]2CC[C@@H]3[C@H](COC[C@@H](O)CN3Cc3cccc(F)c3)O2)CC1`, the inhibition is -11.1%. The figure for `Fc1ccc(/C=N/n2c(COc3ccccc3)n[nH]c2=S)cc1` is -9.55%. The figure for `CC(=O)N1[C@@H](CO)[C@@H](c2ccccc2)[C@@H]1CN(C)C(=O)CN1CCOCC1` is 12.7%. Then `COc1ccc(S(=O)(=O)N(C)C[C@H]2OCCCC[C@H](C)Oc3ccc(NS(=O)(=O)c4ccc(F)cc4)cc3C(=O)N([C@@H](C)CO)C[C@@H]2C)cc1`, with 75.4% (active); and `C[C@@H]1CN([C@@H](C)CO)C(=O)Cc2cc(NC(=O)CCCN(C)C)ccc2O[C@@H]1CN(C)Cc1ccc(-c2ccccc2)cc1`, with 10.4%; and `CCCc1cn(CC[C@@H]2CC[C@@H](NC(=O)C3CC3)[C@H](CO)O2)nn1`, with -17.8%.

With `Cc1ccc(S(=O)(=O)N(C)C[C@@H]2OCCCC[C@@H](C)Oc3ccc(NS(=O)(=O)c4ccccc4)cc3C(=O)N([C@H](C)CO)C[C@@H]2C)cc1`, the inhibition is -6.72%. In the case of `CCCNC(=O)N1C[C@H]2[C@@H](c3ccccc31)[C@H](CO)N2C(=O)NC(C)C`, the inhibition was -13%. The figure for `C[C@@H]1CCCCO[C@@H](CN(C)C(=O)NC2CCCCC2)[C@H](C)CN([C@H](C)CO)C(=O)c2cc(NS(=O)(=O)c3ccc(Cl)cc3)ccc2O1` is 89.7% (active). Turning to `Cn1c(CCN2CCCC2)nc2cc(NS(=O)(=O)c3ccccc3)ccc21`, the inhibition is 119% (active). The figure for `C[C@H](NC(=O)C[C@@H]1CC[C@@H]2[C@H](COC[C@@H](O)CN2C(=O)Nc2cc(Cl)cc(Cl)c2)O1)c1ccccc1` is 49.2%. The figure for `C/C=C/c1ccc2c(c1)O[C@@H](CN(C)CC1CCOCC1)[C@@H](C)CN([C@H](C)CO)S2(=O)=O` is -8.71%. In the case of `CC(C)NC(=O)Nc1ccc2c(c1)C(=O)N([C@@H](C)CO)C[C@@H](C)[C@H](CN(C)Cc1ccc(Cl)c(Cl)c1)OCCCC[C@H](C)O2`, the inhibition is 38%. Then `O=S(=O)([N-]c1nc2ccccc2nc1-[n+]1ccc(Cc2ccccc2)cc1)c1ccc(Br)s1`, with 70.9% (active); and `O=C(CCl)Nc1cccc(CP(=O)(c2ccccc2)c2ccccc2)c1`, with 18.2%. As to `CCC(=O)N1[C@@H]2c3ccc(-c4ccc(F)cc4)c(=O)n3C[C@H]1[C@H](CO)[C@H]2C(=O)N(C)C`, the inhibition is 7.01%. The figure for `CN(C)CCN1CCN(c2cc(-c3cccc(Cl)c3)nc3ccnn23)CC1` is -3.43%; for `CC1=C(C(=O)OC2CCCCC2)C(c2cccnc2)n2ncnc2N1` (centres undefined) it is 143% (active); for `CCC(=O)Nc1ccc2c(c1)OC[C@H](C)N(CC1CCOCC1)C[C@@H](C)[C@@H](OC)CN(C)C2=O` it is 6.07%.

Consider `C[C@@H]1CN([C@@H](C)CO)C(=O)Cc2cc(NS(=O)(=O)c3ccc(Cl)cc3)ccc2O[C@H]1CN(C)Cc1ccc(C(F)(F)F)cc1`, for which the inhibition was 84.5% (active). Then `O=C(C[C@@H]1CC[C@@H]2[C@H](COC[C@@H](O)CN2Cc2cc(F)cc(F)c2)O1)NCc1cccc(F)c1`, with 16%; and `Cc1ccc(S(=O)(=O)Nc2ccc3c(c2)C(=O)N([C@@H](C)CO)C[C@@H](C)[C@H](CN(C)Cc2ccc(C(F)(F)F)cc2)O3)cc1`, with 10.1%; and `Cn1cnc(CCNC(=O)C[C@H]2CC[C@H]3[C@@H](COC[C@@H](O)CN3C(=O)Nc3ccc(C(F)(F)F)cc3)O2)c1`, with -9.72%.

With `CN(C)C(=O)C[C@@H]1CC[C@@H](NC(=O)NC2CCCC2)[C@@H](CO)O1`, the inhibition is -11%. As for `COc1ccc(S(=O)(=O)Nc2ccc3c(c2)C(=O)N([C@@H](C)CO)C[C@@H](C)[C@H](CN(C)Cc2ccc(C(F)(F)F)cc2)OCCCC[C@@H](C)O3)cc1`, the inhibition is 27.5%. Then `CCOc1ccc(/C=C/C(=O)N(CC)CC(=O)NCc2cccs2)cc1OC`, with 10.8%; and `Cc1noc(C)c1NC(=O)Nc1ccc2c(c1)C(=O)N([C@@H](C)CO)C[C@@H](C)[C@H](CN(C)C(=O)Nc1ccc(C(F)(F)F)cc1)OCCCC[C@@H](C)O2`, with -4.84%; and `CCCNC(=O)N1CC2(C1)[C@H](c1ccccc1)[C@@H](CO)N2Cc1cccc(Cl)c1`, with 8.51%. Then `CN(C)C=NC(=O)c1cccn1-c1ncc(C(F)(F)F)cc1Cl`, with 5.77%. With `COc1ccc(NC(=O)N(C)C[C@@H]2Oc3ccc(NC(=O)CCCN(C)C)cc3CC(=O)N([C@H](C)CO)C[C@H]2C)cc1`, the inhibition is 2.7%. Then `CCCCCc1c(-c2cccc(Br)c2)ncn1CCc1ccccc1OC`, with 9.05%. The figure for `CN1C(=O)c2cc(NC(=O)c3ccc(F)cc3)ccc2OC[C@H]2O[C@H](CC(=O)N3CCOCC3)CC[C@@H]21` is -0.681%; for `CN(Cc1cccs1)C(=O)CN1C(=O)c2ccccc2S1(=O)=O` it is -105%; for `COc1ccc(S(=O)(=O)N2CCCCN3[C@H](CO)[C@@H](c4ccc(C#CC(C)C)cc4)[C@H]3C2)cc1` it is 76.3% (active).

Take `C[C@H](CO)N1C[C@H](C)[C@H](CN(C)C)Oc2c(NS(=O)(=O)c3ccc(Cl)cc3)cccc2C1=O`: the inhibition was -6.01%. Turning to `C[C@@H]1CCCCO[C@H](CN(C)S(=O)(=O)c2ccccc2)[C@@H](C)CN([C@@H](C)CO)C(=O)c2cc(NS(=O)(=O)c3ccccc3)ccc2O1`, the inhibition is 0.573%. Then `O=C(C1CCCCC1)N1C[C@@H]2N[C@H](C1)C2c1ccc(-c2cccc(F)c2)cc1` (some centres undefined), with -14.7% and -21.2%; and `Cc1cccc(-c2ccc(C3[C@@H]4CN(C(=O)Nc5ccc(C(F)(F)F)cc5)C[C@H]3N4)cc2)c1` (some centres undefined), with 116% (active) and 119% (active).

On to `COC(=O)[C@@]1(Cc2ccc(F)cc2)[C@H]2c3cc(C(=O)N4CCCC4)n(C[C@H](O)CO)c3C[C@H]2CN1C(=O)c1ccccc1`, for which the inhibition is 0.0525%.

As for `COc1ccc(S(=O)(=O)N2CCCCN3[C@H](CO)[C@H](c4ccc(C5=CCCCC5)cc4)[C@@H]3C2)cc1`, the inhibition is 69.6% (active). Then `CC(=O)N(C)C[C@@H]1Oc2ncc(C#Cc3ccc(F)cc3)cc2C(=O)N([C@H](C)CO)C[C@@H]1C`, with -8.23%; and `CC1(C)CC(=O)C=C(N2CCOCC2)C1`, with 7.18%; and `CCNC(=O)Nc1ccc2c(c1)C(=O)N(C)[C@H]1CC[C@@H](CC(=O)N[C@H](C)c3ccccc3)O[C@@H]1CO2`, with -19%. As for `Cc1ccc(S(=O)(=O)Nc2ccc3c(c2)C(=O)N([C@H](C)CO)C[C@H](C)[C@@H](CN(C)Cc2ccccc2)OCCCC[C@H](C)O3)cc1`, the inhibition is -7.59%. `CC(C)Cc1nnc(NC(=O)CCc2ccccc2)s1`: the inhibition is -22.6%.

For `Cc1noc(/C=C/N(C)C)c1S(=O)(=O)N1CCCC(C(=O)NCc2ccco2)C1` (centres undefined), the inhibition is 38.6%. As to `O=C(C[C@@H]1C[C@@H]2c3cc(NS(=O)(=O)c4ccccc4)ccc3O[C@@H]2[C@@H](CO)O1)NC1CCCCC1`, the inhibition is 15.4%. Consider `C[C@@H]1CN([C@@H](C)CO)C(=O)c2cc(-c3cncnc3)cnc2O[C@H]1CN(C)Cc1cncnc1`, for which the inhibition was -3.91%. In the case of `Cc1ccc(S(=O)(=O)N(C)C[C@@H]2Oc3c(NC(=O)c4ccncc4)cccc3C(=O)N([C@@H](C)CO)C[C@@H]2C)cc1`, the inhibition is 1.41%. `O=C(C[C@H]1C[C@H]2c3cc(NC(=O)CC4CC4)ccc3O[C@H]2[C@H](CO)O1)NCc1ccccn1`: the inhibition is -23.5%.

In the case of `CCOc1cc(C(=O)N2CCc3cc(OC)c(OC)cc3C2)ccc1OC(F)F`, the inhibition is 86.2% (active). As to `COc1ccc(CNC(=O)CCCn2nc(C)c([N+](=O)[O-])c2C)cc1`, the inhibition was 2.46%. The figure for `CC(=O)N1CC[C@@H]2[C@@H](CO)N(C)c3ccc(-c4ccc(C#N)cc4)cc3[C@@H]21` is -6.97%.

With `Cn1cnc(CCNC(=O)[C@H]2[C@H](CO)[C@H]3Cn4c(cccc4=O)[C@H]3N2C(=O)Nc2ccccc2)c1`, the inhibition was -6.72%.

In the case of `CC1Cc2ccccc2N1C(=O)CSc1nnc(-c2ccc(S(=O)(=O)N3CCCC3)cc2)n1C` (centres undefined), the inhibition was 20.8%.
